KB-3-1 cytotox – kills parental KB-3-1 adenocarcinoma cells. KB-3-1 viability, CellTiter-Glo ATP luminescence, 72 h. Potency, µM (highest dose often 46.1 µM), usual class: cytotoxic. hit rate 1.4% among 400,000. AID 1347075; also: nearly all actives have a fitted effect of over 60% in size
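Cytotoxicity measured as CellTiter-Glo luminescence after 72 h at 37 C. Compound titrations were pinned onto drug-naive KB-3-1 parental adenocarcinoma cells grown in DMEM with 10% FBS, and normalized data fitted to concentration-response curves.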
HT1080 IDH1KD tx – kills HT-1080 cells with IDH1 knockdown. HT-1080 IDH1 knockdown viability, ATP luminescence, 48 h. Potency, µM (titrated, usually from 46.1 µM), hits mostly cytotoxic. hit rate 2% among 360,000
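Knockdown cells (IDH1KD HT-1080) received compounds 2 h after plating at 750 cells/well and were kept 48 h at 37 °C in 5% FBS RPMI. A CellTiter-Glo luminescence read gave % activity for curve fitting.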
DT40 TDP1 no CPT – qHTS for Inhibitors of human tyrosyl-DNA phosphodiesterase 1 (TDP1): qHTS in cells in absence of CPT. Potency, µM (highest dose often 46.2 µM), usual class: inhibitors. hit rate 15% among 420,000. AID 686978, 2013. DT40 Tdp1-/- hTDP1 cells, no CPT, ATP luminescence, 48 h; also: nearly all actives have a fitted effect of over 55% in size
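Compound effects on proliferation are scored in DT40 Tdp1-/-;hTDP1 cells in the absence of CPT. ATP levels (CellTiter-Glo luminescence) are recorded after a ≥48 hr, 37 °C incubation.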
DT40 TDP1 CPT – growth inhibition of DT40 Tdp1-/-;hTDP1 cells with camptothecin (screen for TDP1 inhibitors) | chicken DT40 Tdp1-/-;hTDP1 cells + 20 nM CPT, ATP luminescence, 48 h | Potency, µM (highest dose often 46.2 µM), actives largely listed as inhibitors | hit rate 12% among 420,000 | AID 686979; also: nearly all actives have a fitted effect of over 55% in size
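Chicken DT40 Tdp1-/- cells complemented with human TDP1, 400 cells/well, exposed to compounds plus 20 nM camptothecin for at least 48 h at 37 C; viability read as ATP content by CellTiter-Glo luminescence.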
HT1080NT lethal – kills 2HG-producing HT-1080-NT fibrosarcoma cells. HT-1080-NT fibrosarcoma viability, CellTiter-Glo ATP luminescence, 48 h. hit rate 1.6% among 360,000. Potency, µM (highest dose often 46.1 µM), actives largely listed as cytotoxic;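 also: NT is the 2HG producing partner of a matched IDH1 knockdown line; nearly all actives have a fitted effect of over 55% in size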
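HT-1080-NT; 750 cells/well; 5% FBS RPMI; 48 h compound, 37 degrees C; CellTiter-Glo luminescence; curve fitting and curve-class assignment.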
KB-V1 cytotox – kills drug-selected multidrug resistant KB-V1 cells. Potency, µM (top dose mostly 46.1 µM), hits mostly cytotoxic. KB-V1 MDR cells viability, CellTiter-Glo, 72 h. hit rate 3.4% among 400,000; also: nearly all actives have a fitted effect of over 60% in size
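Compound-treated KB-V1 multidrug-resistant cells, 72 h, 37 degrees C; viability by CellTiter-Glo. Fitted qHTS curves give the values.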
Numbers stand for hits; 0 = inactive; ? = inconclusive; - = not tested or not shown; ! = not confirmed by another sample; [ ] = remark or other dose. Compounds with a hit are over-represented: about 19% of the library has one in this group of screens. Calls follow the shape of the dose curve; as a rule, active = well fitted curve in the direction sought with a large enough effect; inconclusive = small, poorly fitted or top-dose-only effect, or another doubt; inactive = no such curve, though single readings can be large; an effect the other way counts as inactive or inconclusive.

SMILES | KB-3-1 cytotox | HT1080 IDH1KD tx | DT40 TDP1 no CPT | DT40 TDP1 CPT | HT1080NT lethal | KB-V1 cytotox
CC(Oc1nc2c(c(=O)n(C)c(=O)n2C)n1C)C1CCCCC1 (configuration not stated) | 0 | 0 | 16.4µM | 23.1µM | 0 | ?
COc1cccc(N2CCN(c3ncc4c(n3)CCN(Cc3ccc(Br)cc3)C4)CC2)c1 | ? | - | 9.2µM | 13µM | - | 0
Cn1c(=O)[nH]c(=O)c2c1nc(Sc1ccccc1)n2CCc1ccccc1 | 0 | 0 | 0 | 0 | 0 | 0
C(/Oc1ccccc1)=C1\Nn2c(nnc2-c2cc(-c3ccccc3)n[nH]2)S1 | ? | - | 20µM | 7.1µM | - | 0
CN(C)c1ccc(/C=C(\C#N)c2nc(-c3ccc(Cl)c(Cl)c3)cs2)cc1 | 0 | - | 0 | 0 | - | ?
O=C1c2ccccc2OC2(C=Cc3ccccc3O2)N1Cc1ccccc1 (configuration not stated) | ? | 18µM | 18µM | 4.6µM | ? | 4.1µM
Cc1ccc(C)c(S(=O)(=O)N2CCN(c3nc(-c4cccnc4)nc4ccccc34)CC2)c1 | ? | 0 | 6.5µM | 8.2µM | 0 | 0
O=C(c1c(F)cccc1F)N(Cc1ccccn1)C1CCCC1 | 0 | ? | 4.6µM | 18µM | 0 | 21µM
CCc1cccc(NC(=O)COC(=O)CSc2ccc(C)cc2)c1 | 0 | 0 | 0 | 0 | 0 | 0
NC(c1ccccc1)c1cccnc1 (configuration not stated) | 0 | 0 | 0 | 0 | 0 | 0
COc1ccc(-c2csc(N3C(=O)C4C5c6ccccc6C(c6ccccc65)C4C3=O)n2)cc1 (configuration not stated) | 0 | ? | 0 | 0 | 0 | 6.5µM
O=C(C1CCC1)N1CCc2cc(S(=O)(=O)N3CCN(c4ccccn4)CC3)ccc21 | 0 | 0 | ? | ? | 0 | ?
COc1ccc(-c2nc(SCC(=O)c3ccc(OC)c(Br)c3)n[nH]2)cc1 | ? | - | 23.1µM | ? | - | ?
COc1ccccc1NC(=O)CN1CCN(CC(=O)Nc2cc(C)ccc2OC)CC1 | 0 | 0 | 0 | 0 | 0 | 0
c1ccc(-c2nc(N3CCCCCC3)nc(-n3ccnc3)n2)cc1 | ? | 0 | ? | ? | 0 | ?
Cn1c(=O)cnc2cnc(Oc3ccccc3)nc21 | - | - | 0 | 0 | - | -
O=C(Nc1ccc(Cl)cc1Cl)c1cnn2c1NC(=C1CC1)C=C2C(F)F | ? | - | 0 | 0 | - | 0
COc1ccc(N2CCN(c3c4c(nc5nncn35)CCC4)CC2)cc1 | - | - | 8.2µM | 8.2µM | - | -
CCN1CCN(S(=O)(=O)c2ccc(Cl)c(C(=O)N(C)Cc3ccc(F)cc3)c2)CC1 | 0 | 0 | ? | 0 | 0 | ?
CCc1ccc2nc(NC(=O)C3CSC4(C)CCC(=O)N34)sc2c1 (configuration not stated) | 0 | 0 | ? | 0 | 0 | 0
OC[C@@H]1CN(Cc2ccco2)C[C@H](n2cnc3c(N4CCOCC4)ncnc32)O1 | 0 | 0 | 0 | 0 | 0 | 0
CCn1cc(CN2CCc3c([nH]c4ccccc34)C2c2ccc(F)c(OC)c2)c(C)n1 (configuration not stated) | ? | ? | 0 | ? | ? | ?
COc1ccccc1C(=O)N[C@@H]1c2ccccc2C2(CCN(Cc3ccc4c(c3)OCO4)CC2)[C@H]1O | - | - | ? | 0[9.04 µM] | - | -
N#Cc1cc(C(=O)c2cc(Cl)ccc2O)cn(CC2CCCO2)c1=O (configuration not stated) | 0 | 0 | 21µM | ? | 0 | 0
Cc1nn2c(=O)cc(COC(=O)c3ccc(NC(=O)c4cccs4)cc3)nc2s1 | - | - | 14.6µM | 16.4µM | - | -
CCOc1ccccc1CNCc1cccn1-c1nnc(N2CCN(c3ccccc3)CC2)s1 | ? | - | 3.26µM | 5.8µM | - | ?
Cc1ccc(S(=O)(=O)c2c(C)nn(-c3ccccc3)c2OC(=O)c2ccccc2F)cc1 | 0 | - | ? | 0 | - | 0
